Compound activity deposited in PubChem BioAssay by Broad Institute.
PglD inh = C. jejuni PglD acetyltransferase inhibitors, primary screen, biochemical, DTNB colorimetric, single point; UDP-N-acetylbacillosamine N-acetyltransferase PglD (Campylobacter jejuni); purified PglD enzyme, DTNB colorimetric CoA detection; inhibition, % at 12.5 µM; 0.098% of 360,000 active; AID 602405, 2012; in the data active = inhibition above about 16%, passing the limit was not always enough
CFTR F508del cor = F508del CFTR correction, initial screen, CFBE line, single point | CFBE cells, YFP halide quenching; stimulated with forskolin plus potentiator P3; % fluorescence drop versus neutral controls | activity (quench increase), % at 7.58 µM | 0.36% of 350,000 active;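 active = mean added fluorescence quench of at least 8% versus neutral control, with both replicates also reaching 8%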;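 also: cells transiently co-express mutant CFTR-F508del with the halide-sensitive YFP; corrector assay measuring rescue of mutant channel to the surface after 24 h compound exposure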
ARNT TACC3 PPI = disruptors of ARNT/TACC3 protein interaction, primary screen, biochemical, AlphaScreen, single concentration; Transforming acidic coiled-coil-containing protein 3 (Homo sapiens), Q9Y6A5; AlphaScreen His-ARNT PAS-B/GST-TACC3 binding, luminescence; TACC3 fragment carries E629A point mutation; inhibition, % at 9.99 µM; 0.66% of 390,000 active; AID 623870, 2012;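 active = mean inhibition of replicates at least 50% and at least half of replicates each reaching 50%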;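 also: 0% = complete ARNT plus TACC3 wells and 100% = ARNT alone without TACC3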
C2C12 statin = suppressors of statin myotoxicity in C2C12 myotubes, primary screen, cell-based, single point, plate reader. C2C12 myotubes + simvastatin, ATP luminescence, 48 h; scaled: DMSO 0, geranylgeraniol control 100. rescue of ATP level, % at 7.49 µM. 0.78% of 330,000 active. AID 602340, 2012;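 active = mean ATP rescue above about 67%, or every replicate alone reaching that limit, limit read from the data, passing the limit was not always enough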;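 also: myotubes were challenged with 10 µM simvastatin during compound exposure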
An asterisk follows results filed as active; · = no result given. A selection: hits, their analogues and other compounds. The true share with any hit is near 1.4%.

SMILES | PglD inh | CFTR F508del cor | ARNT TACC3 PPI | C2C12 statin
O=C1CNC(=S)N1CCCn1ccnc1 | -9.8 | -3.2 | 60.1* | 1.9
C[C@H](CO)N1C[C@H](C)[C@@H](CN(C)C(=O)C2CC2)Oc2cc(-c3ccc(C(=O)N(C)C)cc3)ccc2S1(=O)=O | · | 3.0 | · | 2.7
c1ccc2c(c1)CNC1(CCCCC1)C2 | -5.4 | · | -5.3 | 107.2*
C[C@H]1CCCCO[C@H](CN(C)C(=O)CCC(F)(F)F)[C@@H](C)CN([C@@H](C)CO)C(=O)c2cc(NC(=O)CCCN(C)C)ccc2O1 | 1.9 | -2.6 | -8.9 | ·
COc1ccc(OC)c(S(=O)(=O)Nc2ccccc2O)c1 | · | 0.3 | 1.6 | ·
CCNC(=S)NNC(=O)CC(C)C | · | 9.5* | -0.7 | ·
Cc1cc(-n2c(C)cc(C(=O)COC(=O)CN=C3NS(=O)(=O)c4ccccc43)c2C)no1 | -11.7 | · | 4.4 | ·
Cc1ccc2nc(NNC(=O)c3ccc4c(c3)OCCO4)sc2c1 | 4.9 | 0.7 | -2.4 | -6.0
OC[C@H]1[C@@H](c2ccc(C#CC3(O)CCCC3)cc2)[C@@H]2CN(Cc3cccnc3)CCCCN12 | 1.1 | -2.4 | -2.3 | ·
Cc1cccc(CC(=O)Nc2cccnc2)c1 | -7.0 | 8.4* | -5.1 | 3.4
COc1ccc(Cl)cc1NC(=O)C(C)Sc1nncn1C (configuration not stated) | -0.1 | · | 2.6 | 130.5*
O=C(C[C@H]1CC[C@H]2[C@@H](COC[C@@H](O)CN2C(=O)Nc2ccccc2)O1)NCCc1ccncc1 | 2.8 | -2.8 | 2.3 | -23.1
COc1ccc(NC(=O)N(C)C[C@H]2OCCCC[C@@H](C)Oc3ccc(NS(=O)(=O)c4ccc(Cl)cc4)cc3C(=O)N([C@@H](C)CO)C[C@@H]2C)cc1 | -0.4 | -0.7 | -5.3 | ·
CC(C)(C)c1ccc(C(=O)N/C(=C\c2cccc([N+](=O)[O-])c2)C(=O)Nc2cccc(C(=O)O)c2)cc1 | 36.4* | 0.8 | 2.7 | -1.0
Oc1[nH]c2ccccc2c1C=Nc1ccc2c(c1)OCO2 | -2.1 | · | -2.6 | 118.1*
Cc1ccc2[nH]c(C(=O)N/N=C/c3ccccc3O)c(C)c2c1 | -2.3 | 8.4* | -1.2 | -10.7
O=C(CN1C(=O)CCC1=O)NCC12CC3CC(CC(C3)C1)C2 | -1.2 | · | -13.1 | 95.9*
CCCCNc1c(-c2ccc(SC(C)CC)c(OC)c2)nc2ccc(Cl)cn12 (configuration not stated) | 7.7 | -2.2 | -4.9 | -16.0
COC(=O)CCC(=O)NC(=S)Nc1sc(C)c(C)c1C(N)=O | · | · | -4.9 | ·
Cc1cccc(-c2ccc([C@H]3[C@@H](CO)N4CCCCN(C(=O)c5ccc6c(c5)OCO6)C[C@@H]34)cc2)c1 | -4.9 | 1.1 | -8.9 | 68.6*
CC(=O)N1[C@H](CO)[C@H](c2ccccc2)C12CN(C(=O)c1ccccc1)C2 | · | -2.5 | · | ·
CC1(Cc2ccc(F)cc2)C(=O)Nc2c(Cl)ccc(Cl)c21 (configuration not stated) | -5.0 | 8.8* | · | 22.0
CCOC(=O)c1ccc(-c2c(C(=O)OCC)oc3cc(O)c(CC)cc3c2=O)o1 | -7.6 | · | -5.4 | 100.4*
C[C@H](O)C#Cc1cnc2c(c1)C(=O)N([C@H](C)CO)C[C@H](C)[C@H](CN(C)C(=O)c1ccccc1)O2 | -1.1 | -2.4 | -1.0 | 11.3
COc1ccccc1/C=N/NC(=O)c1cccc(OC(F)(F)C(F)F)c1 | · | · | -5.6 | ·
SMILES | PglD inh | CFTR F508del cor | ARNT TACC3 PPI | C2C12 statin
Cc1cc(O)cc2c1C1CCC3(C)C(=O)CCC3C1C=C2 (configuration not stated) | · | 8.3* | -10.4 | -1.2
CCNC(=O)[C@@H]1[C@@H](CO)[C@@H]2Cn3c(ccc(-c4ccccc4)c3=O)[C@@H]2N1Cc1ccccn1 | 1.1 | 0.3 | 43.5* | -44.3
O=C(N/N=C/c1cc(Br)ccc1O)c1ccncc1 | 3.1 | 5.4 | 61.3* | 15.4
N#C/C(C(N)=O)=c1/ccc2c(c1)N1C3=C(CCCC3)CC3CCCCC31N=2 (configuration not stated) | -2.6 | · | 65.4* | ·
Cc1ccc(-c2csc(NC(=O)c3ccc(-c4ccccc4)cc3)n2)o1 | -1.7 | · | 0.6 | 88.7*
O=C(N/N=C/c1ccccc1O)C(=O)Nc1ccccn1 | · | 0.7 | 47.7* | ·
C=CCOc1c(/C=N\NC(N)=O)cccc1OC | -0.9 | 2.2 | 1.3 | 3.7
COc1ccc(S(=O)(=O)Nc2ccc3c(c2)C(=O)N([C@H](C)CO)C[C@@H](C)[C@H](CN(C)C(=O)Nc2ccc(F)cc2)O3)cc1 | -1.6 | -2.7 | 4.1 | -16.0
Oc1ccccc1/C=N/Nc1ccccc1 | · | -4.6 | 9.9 | 16.2
C[C@@H]1CN([C@@H](C)CO)C(=O)c2cccc(NS(=O)(=O)c3ccccc3)c2O[C@H]1CN(C)Cc1ccc(C(F)(F)F)cc1 | -3.5 | 0.3 | -1.0 | -7.0
CN(CC(=O)Nc1ccccc1Cl)C(=O)COC(=O)c1ccc([N+](=O)[O-])s1 | 2.3 | 1.2 | 46.3* | 0.4
